A short description of assay [1]: liver-stage malaria parasite growth inhibition, primary screen, cell-based, HepG2, luciferase luminescence, HepG2 viability (AID 624349).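 Also: 100% = mean of DMSO negative control wells on the same plate.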 As to conditions: P. berghei liver stage in HepG2, luciferase luminescence, concentration not given here; parasite load remaining: stronger effect = lower value; viability: measured here: HepG2 viability without parasites.
A short description of assay [2]: stimulators of nuclear beta-catenin in C2C12, primary screen, imaging, WNT3A-conditioned medium, mouse C2C12, NPC library (AID 1117326; in the data active = nuclear beta-catenin stimulation mostly above about 4.2%, no sharp cut-off; inactive = mostly below about 10%). As to conditions: stronger effect = higher value.
Assay [3] in a line: stimulators of insulin release from INS-1E, primary screen, cell-based, 5 mM glucose, NPC library (AID 1117329;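 active = compound raises insulin release from rat beta cells at 5 mM glucose, no numeric limit stated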). As to conditions: rat INS-1E insulin secretion, at 10 µM, stronger effect = higher value.
Assay [4] is described as follows: growth inhibition of GSK3B-pretreated HCT116 cells – cell-based, CellTiter-Glo, 0.2 to 20 µM (AID 1117336;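 active = compounds lowering colon cancer cell viability after pretreatment blocking the GSK3B kinase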). As to conditions: HCT116 viability after GSK3B inhibitor, at 20 µM, stronger effect = higher value. (In ATP-based viability assays light output follows the ATP content of the culture.)
A short description of assay [5]: inhibition of endothelial tube formation, primary screen, imaging, VEGF stimulated, CD31 staining, tube area, NPC library (AID 1117340;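 active = compound that reduces growth-factor-driven endothelial tube area in a mixed cell culture, no cutoff stated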). The note with it: VEGF-stimulated ADSC/ECFC co-culture, at 10 µM, stronger effect = higher value.
Assay [6] in a line: glucagon-like peptide 1 release enhancers, primary assay, NCI-H716 cell line, NPC library (AID 1117341;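 active = compound raises GLP1 secretion from the human gut endocrine cells, with no numeric limit stated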). The note with it: NCI-H716 cells, at 10 µM, stronger effect = higher value.
A short description of assay [7]: HCT116 colon cancer cell growth inhibition, primary screen, CellTiter-Glo luminescence, NPC library (AID 1117342;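 active = compounds that lower survival of HCT116 colon cancer cells in the luminescence readout, no numeric limit stated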). As to conditions: at 20 µM (top of the series).
Assay [8] in a line: CellTiter-Glo luminescent readout of SW480 viability loss, NPC library primary (AID 1117343;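 active = compounds that lower viability of the colon cancer cells in the luminescence readout, with no numeric limit stated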). As to conditions: CellTiter-Glo luminescence; at 20 µM (top of the series).
Assay [9] is described as follows: decreased DLD-1 cellular survival, CellTiter-Glo luminescent readout, NPC compound collection, primary HTS (AID 1117346;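 active = compounds that lower survival of DLD-1 colon cancer cells in the luminescence readout, no cutoff given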). As to conditions: DLD-1 viability, CellTiter-Glo luminescence; at 20 µM (top of the series).
The target of assay [10] is 6-phosphogluconate dehydrogenase, decarboxylating (Homo sapiens) (UniProt P52209). In words: 6PGD enzyme inhibitors, primary screen, biochemical, human, recombinant enzyme, NADPH absorbance (AID 1159550;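 active = at least 20% inhibition of 6-phosphogluconate dehydrogenase activity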). As to conditions: recombinant 6PGD, NADPH absorbance 341 nm; at 10 µM; stronger effect = higher value.

Several values for one entry are separate records, joined by “and”; a condition that tells them apart may be missing. Equal entries are not always repeated. Activity calls are given as the source filed them. Rule as the data show it, unless noted: active = parasite load remaining mostly below about 12% (no sharp cut-off); inactive = mostly above about 10%.

6-phosphogluconate dehydrogenase, decarboxylating (Homo sapiens), sequence (P52209 whole entry, looked up): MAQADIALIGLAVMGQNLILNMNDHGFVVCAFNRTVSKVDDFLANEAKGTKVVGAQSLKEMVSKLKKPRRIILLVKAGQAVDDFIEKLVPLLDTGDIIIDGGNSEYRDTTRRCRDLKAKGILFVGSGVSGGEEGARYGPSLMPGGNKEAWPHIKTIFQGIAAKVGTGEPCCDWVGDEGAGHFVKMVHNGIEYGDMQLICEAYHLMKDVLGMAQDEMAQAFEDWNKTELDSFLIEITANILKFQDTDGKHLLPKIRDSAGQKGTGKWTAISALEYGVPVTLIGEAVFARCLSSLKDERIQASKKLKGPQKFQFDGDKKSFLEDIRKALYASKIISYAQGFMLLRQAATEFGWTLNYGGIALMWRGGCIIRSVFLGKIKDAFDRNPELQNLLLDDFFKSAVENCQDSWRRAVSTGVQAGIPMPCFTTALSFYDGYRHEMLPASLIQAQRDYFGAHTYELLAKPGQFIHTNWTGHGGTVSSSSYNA

Usually viability stands for a read-out of living cells in per cent, often relative to untreated cells. As usually defined, the inhibition is the change of the read-out against control, counted positive when it falls. `Nc1ccc(C(=O)NCC(=O)O)cc1`: the parasite load remaining in assay [1] is 103% (inactive) and 157% (inactive) and 40.5% (inactive). Also, in [1], the viability was 101% and 82% and 89.7%. The nuclear beta-catenin stimulation in assay [2] (at 10 µM) was 0.5% (inactive); in assay [2] (stimulation, at 2 µM), 1.4%. The insulin secretion stimulation in assay [3] was -1.1% (inactive). In [4], the viability decrease is -2.9% (inactive). In [5], the tube area decrease is -2.1% (inactive). Also, the GLP1 secretion stimulation in [6] was 2.6% (inactive). Besides, in [7], the inhibition of viability was -15.3% (inactive). Besides, the viability decrease (inhibition) in assay [8] was 36.1% (inactive); in assay [9] it was 4.3% (inactive). Also, the inhibition in assay [10] was -8.81% (inactive).
As for `CO[C@@]12[C@H](COC(N)=O)C3=C(C(=O)C(C)=C(N)C3=O)N1C[C@@H]1N[C@@H]12`, the parasite load remaining in assay [1] is -0.17% (inactive). Further, the viability in [1] was determined as 11%. Moreover, the nuclear beta-catenin stimulation is 26.8% (inactive) in assay [2] (at 10 µM) and 11.6% in assay [2] (stimulation, at 2 µM). Moreover, the insulin secretion stimulation in assay [3] is 0.2% (inactive). Besides, the viability decrease in [4] was 106% (active). Also, the tube area decrease in [5] was 108% (active). Moreover, the GLP1 secretion stimulation in assay [6] was 1.2% (inactive). Besides, in assay [7], the inhibition of viability was 105% (active). Further, the results for the viability decrease (inhibition) in [8] and in [9] were 124% (active) and 95.8% (active), respectively. Also, in [10], the inhibition was -2.77% (inactive).
As for `CCCCN(CCCC)CCCOC(=O)c1ccc(N)cc1`, the parasite load remaining in assay [1] is 67.1% (inactive) and 96% (inactive) and 39.6% (inactive). In addition, in assay [1], the viability is 98.6% and 79.9% and 102%. The nuclear beta-catenin stimulation in [2] (at 10 µM) was 0.5% (inactive); in assay [2] (stimulation, at 2 µM), 1.7%. In addition, the insulin secretion stimulation in assay [3] was 0.7% (inactive). Moreover, the viability decrease in assay [4] is -47.6% (inactive). The tube area decrease in [5] was 18.7% (inactive). Moreover, in assay [6], the GLP1 secretion stimulation was 0.7% (inactive). Also, the inhibition of viability in [7] was 15% (inactive). The viability decrease (inhibition) is 21.3% (inactive) in assay [8] and -4.6% (inactive) in assay [9]. For the same compound, the inhibition in assay [10] is -3.82% (inactive).
As to `Cc1cc(=O)[nH]c(=S)[nH]1`, in assay [1], the parasite load remaining is 70.4% (inactive). The viability in assay [1] amounted to 92%. Also, the nuclear beta-catenin stimulation was -1.2% (inactive) in [2] (at 10 µM) and -0.4% in [2] (stimulation, at 2 µM). Besides, the insulin secretion stimulation in [3] was -0.5% (inactive). Besides, in assay [4], the viability decrease was 0.65% (inactive). Besides, in assay [5], the tube area decrease is -25.4% (inactive). Besides, in assay [6], the GLP1 secretion stimulation was 1.6% (inactive). Besides, the inhibition of viability in assay [7] was -2.3% (inactive). Also, the results for the viability decrease (inhibition) in assay [8] and in assay [9] were 11.6% (inactive) and 0.15% (inactive), respectively. In addition, the inhibition in assay [10] is -2.01% (inactive).
For `O=C1C(O)=C(O)C(=O)C(O)=C1O`, the parasite load remaining in assay [1] was 67.5% (inactive) and 145% (inactive) and 28.2% (inactive). The viability in assay [1] is 94.1% and 90.9% and 99%. Besides, the nuclear beta-catenin stimulation in [2] (at 10 µM) is -1.5% (inactive); in [2] (stimulation, at 2 µM), 0.7%. The insulin secretion stimulation in assay [3] was 1.9% (inactive). Also, the viability decrease in [4] was -21% (inactive). In addition, the tube area decrease in [5] was -10.5% (inactive). The GLP1 secretion stimulation in assay [6] was -1.5% (inactive). Further, in assay [7], the inhibition of viability was -0.4% (inactive). Besides, the viability decrease (inhibition) in assay [8] is 27.9% (inactive); in [9], 23.1% (inactive). Further, the inhibition in assay [10] is 10.5% (inactive).
With `O=C(O)CCCCC1CCSS1` (configuration not stated), in [1], the parasite load remaining is 165% (inactive). For the same compound, in [1], the viability worked out at 96.8%. In addition, the nuclear beta-catenin stimulation is 0% (inactive) in [2] (at 10 µM) and -0.2% in assay [2] (stimulation, at 2 µM). Also, the insulin secretion stimulation in assay [3] is -1.9% (inactive). Moreover, the viability decrease in assay [4] is 3.2% (inactive). Besides, in [5], the tube area decrease is 10.9% (inactive). In assay [6], the GLP1 secretion stimulation was 0.5% (inactive). In assay [7], the inhibition of viability is 14.7% (inactive). Moreover, the viability decrease (inhibition) in [8] is 29.9% (inactive); in assay [9], -0.7% (inactive). Moreover, the inhibition in assay [10] is 14.8% (inactive).
In the case of `CCCCOc1ccc(OCCCN2CCOCC2)cc1`, the parasite load remaining in assay [1] was 92% (inactive) and 117% (inactive) and 30.7% (inactive). Besides, the viability in assay [1] was 109% and 67.4% and 85.2%. Also, the nuclear beta-catenin stimulation was 1.4% (inactive) in assay [2] (at 10 µM) and 0.4% in [2] (stimulation, at 2 µM). The insulin secretion stimulation in assay [3] was 0.6% (inactive). The viability decrease in assay [4] was -10.8% (inactive). Moreover, in assay [5], the tube area decrease was 15.4% (inactive). Moreover, the GLP1 secretion stimulation in assay [6] was -1.7% (inactive). Also, the inhibition of viability in assay [7] is 24.8% (inactive). For the same compound, the viability decrease (inhibition) in assay [8] is 46.8% (inactive); in [9], 22.7% (inactive). Also, in assay [10], the inhibition was -17.9% (inactive).
Turning to `O=C1OC(c2ccc(O)cc2)(c2ccc(O)cc2)c2ccccc21`, the parasite load remaining in assay [1] is 95% (inactive) and 84.8% (inactive). The viability in assay [1] was 73.9% and 95.1%. In addition, the nuclear beta-catenin stimulation was 1.3% (inactive) in [2] (at 10 µM) and 0% in assay [2] (stimulation, at 2 µM). Also, the insulin secretion stimulation in assay [3] was 11.5% (inactive). Also, the viability decrease in assay [4] was 31.1% (inactive). The tube area decrease in assay [5] was 14.1% (inactive). Further, the GLP1 secretion stimulation in [6] was 11.8% (inactive). Besides, the inhibition of viability in [7] is 12% (inactive). In addition, the viability decrease (inhibition) in assay [8] is 80.7% (active); in assay [9], 43.5% (inactive). Also, in assay [10], the inhibition is -2.11% (inactive).
As for `CCn1cc(C(=O)O)c(=O)c2cnc(N3CCCC3)nc21`, the parasite load remaining in assay [1] was 91.2% (inactive) and 141% (inactive). For the same compound, in [1], the viability is 104% and 72%. The nuclear beta-catenin stimulation in assay [2] (at 10 µM) was -0.4% (inactive); in [2] (stimulation, at 2 µM), 1.2%. Moreover, in assay [3], the insulin secretion stimulation is -0.4% (inactive). Further, the viability decrease in [4] was -29.5% (inactive). In addition, the tube area decrease in assay [5] is 1.8% (inactive). Also, the GLP1 secretion stimulation in [6] is 1.2% (inactive). Further, the inhibition of viability in [7] was 0% (inactive). For the same compound, the values for the viability decrease (inhibition) in assay [8] and in assay [9] were 11.2% (inactive) and -1.2% (inactive), respectively. Also, the inhibition in assay [10] is 5.15% (inactive).
With `OCc1ccccc1O`, the parasite load remaining in assay [1] is 91.8% (inactive) and 36.5% (inactive). Moreover, the viability in [1] is 78.7% and 97.3%. Besides, the nuclear beta-catenin stimulation in assay [2] (at 10 µM) is 0.4% (inactive); in assay [2] (stimulation, at 2 µM), 1.3%. Moreover, the insulin secretion stimulation in [3] is -0.1% (inactive). Also, the viability decrease in [4] was -7.2% (inactive). For the same compound, the tube area decrease in [5] was 19.2% (inactive). Moreover, in assay [6], the GLP1 secretion stimulation is -0.3% (inactive). In [7], the inhibition of viability was -6.03% (inactive). For the same compound, the viability decrease (inhibition) in assay [8] is -5.8% (inactive); in assay [9] it was -17.8% (inactive). Also, the inhibition in [10] is -10.9% (inactive).
`CC(=O)OC/C=C(C)/C=C/C=C(C)/C=C/C1=C(C)CCCC1(C)C`: the parasite load remaining in [1] was 135% (inactive) and 40.4% (inactive). For the same compound, the viability in assay [1] is 96.6% and 98.5%. The nuclear beta-catenin stimulation in assay [2] (at 10 µM) was 3.8% (inactive); in assay [2] (stimulation, at 2 µM), 3.9%. Also, the insulin secretion stimulation in assay [3] was 3% (inactive). In addition, the viability decrease in assay [4] is -11.9% (inactive). Besides, the tube area decrease in assay [5] is 0.2% (inactive). Further, in assay [6], the GLP1 secretion stimulation is 5.9% (inactive). Further, in assay [7], the inhibition of viability is 2.7% (inactive). For the same compound, the viability decrease (inhibition) in assay [8] was -5.5% (inactive); in [9] it was -3.2% (inactive). Further, the inhibition in assay [10] was -10.8% (inactive).

(Values after PubChem BioAssay.)
